The results in this text go back to ChEMBL document CHEMBL1961873, “Compounds: GSK PKIS; Assays: Nanosyn kinase panel” (2012).

The target of assay [1] is T1, Serine/threonine-protein kinase D2 (Homo sapiens) (UniProt Q9BZL6).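 Also: mean value of PRKD2 inhibition, from the GSK PKIS screening panel.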
T1 sequence (whole entry): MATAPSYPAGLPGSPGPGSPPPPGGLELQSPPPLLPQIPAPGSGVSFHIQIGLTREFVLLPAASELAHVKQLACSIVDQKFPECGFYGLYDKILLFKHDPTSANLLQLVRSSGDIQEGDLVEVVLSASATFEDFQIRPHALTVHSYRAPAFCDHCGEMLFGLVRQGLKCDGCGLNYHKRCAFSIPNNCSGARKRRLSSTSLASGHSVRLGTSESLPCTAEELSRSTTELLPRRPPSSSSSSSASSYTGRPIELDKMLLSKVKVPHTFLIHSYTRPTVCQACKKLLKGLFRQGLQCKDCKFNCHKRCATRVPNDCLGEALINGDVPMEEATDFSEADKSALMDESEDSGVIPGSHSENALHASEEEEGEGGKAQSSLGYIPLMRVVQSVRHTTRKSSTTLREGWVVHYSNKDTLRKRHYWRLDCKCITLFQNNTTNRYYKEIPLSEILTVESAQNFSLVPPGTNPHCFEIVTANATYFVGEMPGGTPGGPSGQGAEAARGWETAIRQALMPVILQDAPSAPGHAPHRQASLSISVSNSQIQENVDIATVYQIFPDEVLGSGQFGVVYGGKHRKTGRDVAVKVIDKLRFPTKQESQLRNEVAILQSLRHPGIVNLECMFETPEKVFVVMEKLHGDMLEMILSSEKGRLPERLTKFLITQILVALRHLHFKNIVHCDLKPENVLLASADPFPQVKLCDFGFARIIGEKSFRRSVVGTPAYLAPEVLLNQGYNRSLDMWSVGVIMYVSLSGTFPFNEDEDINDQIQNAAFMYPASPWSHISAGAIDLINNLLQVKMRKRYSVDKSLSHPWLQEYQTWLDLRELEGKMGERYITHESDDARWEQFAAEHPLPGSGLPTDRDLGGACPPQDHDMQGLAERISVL
Particulars: at 1 µM.

The target in assay [2] is T2, Serine/threonine-protein kinase D3 (Homo sapiens) (UniProt O94806).
T2 sequence (whole entry): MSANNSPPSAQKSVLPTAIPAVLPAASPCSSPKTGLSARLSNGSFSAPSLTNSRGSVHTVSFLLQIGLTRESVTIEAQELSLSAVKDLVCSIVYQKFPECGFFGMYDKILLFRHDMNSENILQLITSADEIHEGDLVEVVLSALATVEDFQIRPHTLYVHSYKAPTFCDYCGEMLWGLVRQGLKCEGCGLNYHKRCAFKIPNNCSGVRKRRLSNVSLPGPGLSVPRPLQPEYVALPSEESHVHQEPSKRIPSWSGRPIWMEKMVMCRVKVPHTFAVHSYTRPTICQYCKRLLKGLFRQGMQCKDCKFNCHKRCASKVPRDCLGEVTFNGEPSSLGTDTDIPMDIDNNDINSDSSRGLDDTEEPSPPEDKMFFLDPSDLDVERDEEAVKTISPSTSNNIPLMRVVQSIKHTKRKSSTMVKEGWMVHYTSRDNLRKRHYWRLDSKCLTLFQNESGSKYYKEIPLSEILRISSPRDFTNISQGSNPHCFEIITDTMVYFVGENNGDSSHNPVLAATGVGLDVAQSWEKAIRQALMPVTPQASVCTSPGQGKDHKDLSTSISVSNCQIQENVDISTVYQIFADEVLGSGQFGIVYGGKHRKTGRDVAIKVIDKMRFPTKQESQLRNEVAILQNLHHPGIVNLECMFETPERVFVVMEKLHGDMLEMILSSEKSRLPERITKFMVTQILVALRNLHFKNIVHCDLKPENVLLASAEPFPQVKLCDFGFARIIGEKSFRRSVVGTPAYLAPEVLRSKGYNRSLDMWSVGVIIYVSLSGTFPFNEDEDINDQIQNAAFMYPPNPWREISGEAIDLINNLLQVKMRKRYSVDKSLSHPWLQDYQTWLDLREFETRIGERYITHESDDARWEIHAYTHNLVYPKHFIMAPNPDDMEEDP
The conditions noted are these: at 0.1 µM.

In assay [3] the target is T2, Serine/threonine-protein kinase D3 (Homo sapiens). Particulars: at 1 µM.
Assay [4] concerns the target T3, cGMP-dependent protein kinase 1 (Homo sapiens) (UniProt Q13976).
T3 sequence (whole entry): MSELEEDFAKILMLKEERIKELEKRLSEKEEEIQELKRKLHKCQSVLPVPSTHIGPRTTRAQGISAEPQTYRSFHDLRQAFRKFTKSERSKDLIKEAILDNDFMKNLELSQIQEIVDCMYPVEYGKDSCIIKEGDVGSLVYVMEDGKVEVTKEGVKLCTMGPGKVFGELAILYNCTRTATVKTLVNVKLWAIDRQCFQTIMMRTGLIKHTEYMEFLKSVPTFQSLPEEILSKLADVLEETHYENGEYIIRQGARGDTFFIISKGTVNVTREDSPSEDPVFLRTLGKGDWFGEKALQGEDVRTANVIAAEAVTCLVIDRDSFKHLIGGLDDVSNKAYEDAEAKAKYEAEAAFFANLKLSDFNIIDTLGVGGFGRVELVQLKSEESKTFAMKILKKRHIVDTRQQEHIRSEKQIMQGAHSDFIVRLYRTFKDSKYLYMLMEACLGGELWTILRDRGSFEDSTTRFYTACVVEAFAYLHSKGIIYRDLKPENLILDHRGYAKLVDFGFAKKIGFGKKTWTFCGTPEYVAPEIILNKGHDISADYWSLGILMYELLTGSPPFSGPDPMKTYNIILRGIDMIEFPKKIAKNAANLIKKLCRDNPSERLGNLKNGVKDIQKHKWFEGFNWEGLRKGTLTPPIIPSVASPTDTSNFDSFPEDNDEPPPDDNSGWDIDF
The conditions noted are these: at 0.1 µM.

Assay [5] has as its target T3, cGMP-dependent protein kinase 1 (Homo sapiens). Particulars: at 1 µM.
The target of assay [6] is T4, cGMP-dependent protein kinase 2 (Homo sapiens) (UniProt Q13237).
T4 sequence (whole entry): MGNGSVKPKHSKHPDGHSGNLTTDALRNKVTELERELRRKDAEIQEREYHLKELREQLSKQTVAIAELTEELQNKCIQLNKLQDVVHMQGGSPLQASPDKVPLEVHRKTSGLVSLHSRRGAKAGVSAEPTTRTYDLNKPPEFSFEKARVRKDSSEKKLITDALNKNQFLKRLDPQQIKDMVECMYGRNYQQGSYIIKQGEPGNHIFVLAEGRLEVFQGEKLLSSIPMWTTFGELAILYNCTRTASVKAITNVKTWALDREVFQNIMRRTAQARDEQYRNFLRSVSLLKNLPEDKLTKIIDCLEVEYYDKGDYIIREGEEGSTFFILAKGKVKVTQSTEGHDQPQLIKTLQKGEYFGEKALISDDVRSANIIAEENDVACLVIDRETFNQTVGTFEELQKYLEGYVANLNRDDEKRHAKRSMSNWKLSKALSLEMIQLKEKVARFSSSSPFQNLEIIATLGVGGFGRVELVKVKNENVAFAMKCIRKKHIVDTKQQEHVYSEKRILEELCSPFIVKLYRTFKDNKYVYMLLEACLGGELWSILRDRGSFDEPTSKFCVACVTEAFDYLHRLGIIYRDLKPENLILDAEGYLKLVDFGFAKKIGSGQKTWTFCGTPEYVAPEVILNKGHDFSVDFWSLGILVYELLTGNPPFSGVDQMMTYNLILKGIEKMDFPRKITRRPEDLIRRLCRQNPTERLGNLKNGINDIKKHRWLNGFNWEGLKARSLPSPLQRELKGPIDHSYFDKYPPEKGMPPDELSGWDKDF
The conditions noted are these: at 0.1 µM.

The target of assay [7] is T4, cGMP-dependent protein kinase 2 (Homo sapiens). The conditions noted are these: at 1 µM.
For assay [8], the target named is T5, cAMP-dependent protein kinase catalytic subunit PRKX (Homo sapiens) (UniProt P51817).
T5 sequence (whole entry): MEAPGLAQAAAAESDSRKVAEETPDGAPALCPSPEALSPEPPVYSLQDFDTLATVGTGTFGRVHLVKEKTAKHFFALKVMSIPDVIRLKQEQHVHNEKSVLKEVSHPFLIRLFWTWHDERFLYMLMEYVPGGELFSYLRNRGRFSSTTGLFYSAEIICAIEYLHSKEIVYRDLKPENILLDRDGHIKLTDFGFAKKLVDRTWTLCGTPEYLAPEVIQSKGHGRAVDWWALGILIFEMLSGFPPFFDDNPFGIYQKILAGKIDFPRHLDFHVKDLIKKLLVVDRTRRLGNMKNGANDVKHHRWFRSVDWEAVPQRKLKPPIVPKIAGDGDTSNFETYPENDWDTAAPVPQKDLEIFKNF
Particulars: at 0.1 µM.

The target of assay [9] is T5, cAMP-dependent protein kinase catalytic subunit PRKX (Homo sapiens). Particulars: at 1 µM.
Assay [10] addresses Rho-associated protein kinase 1 (Homo sapiens) (UniProt Q13464). Particulars: at 0.1 µM.

Sequence of Rho-associated protein kinase 1 (Homo sapiens) (Q13464 2-1354 limits assumed): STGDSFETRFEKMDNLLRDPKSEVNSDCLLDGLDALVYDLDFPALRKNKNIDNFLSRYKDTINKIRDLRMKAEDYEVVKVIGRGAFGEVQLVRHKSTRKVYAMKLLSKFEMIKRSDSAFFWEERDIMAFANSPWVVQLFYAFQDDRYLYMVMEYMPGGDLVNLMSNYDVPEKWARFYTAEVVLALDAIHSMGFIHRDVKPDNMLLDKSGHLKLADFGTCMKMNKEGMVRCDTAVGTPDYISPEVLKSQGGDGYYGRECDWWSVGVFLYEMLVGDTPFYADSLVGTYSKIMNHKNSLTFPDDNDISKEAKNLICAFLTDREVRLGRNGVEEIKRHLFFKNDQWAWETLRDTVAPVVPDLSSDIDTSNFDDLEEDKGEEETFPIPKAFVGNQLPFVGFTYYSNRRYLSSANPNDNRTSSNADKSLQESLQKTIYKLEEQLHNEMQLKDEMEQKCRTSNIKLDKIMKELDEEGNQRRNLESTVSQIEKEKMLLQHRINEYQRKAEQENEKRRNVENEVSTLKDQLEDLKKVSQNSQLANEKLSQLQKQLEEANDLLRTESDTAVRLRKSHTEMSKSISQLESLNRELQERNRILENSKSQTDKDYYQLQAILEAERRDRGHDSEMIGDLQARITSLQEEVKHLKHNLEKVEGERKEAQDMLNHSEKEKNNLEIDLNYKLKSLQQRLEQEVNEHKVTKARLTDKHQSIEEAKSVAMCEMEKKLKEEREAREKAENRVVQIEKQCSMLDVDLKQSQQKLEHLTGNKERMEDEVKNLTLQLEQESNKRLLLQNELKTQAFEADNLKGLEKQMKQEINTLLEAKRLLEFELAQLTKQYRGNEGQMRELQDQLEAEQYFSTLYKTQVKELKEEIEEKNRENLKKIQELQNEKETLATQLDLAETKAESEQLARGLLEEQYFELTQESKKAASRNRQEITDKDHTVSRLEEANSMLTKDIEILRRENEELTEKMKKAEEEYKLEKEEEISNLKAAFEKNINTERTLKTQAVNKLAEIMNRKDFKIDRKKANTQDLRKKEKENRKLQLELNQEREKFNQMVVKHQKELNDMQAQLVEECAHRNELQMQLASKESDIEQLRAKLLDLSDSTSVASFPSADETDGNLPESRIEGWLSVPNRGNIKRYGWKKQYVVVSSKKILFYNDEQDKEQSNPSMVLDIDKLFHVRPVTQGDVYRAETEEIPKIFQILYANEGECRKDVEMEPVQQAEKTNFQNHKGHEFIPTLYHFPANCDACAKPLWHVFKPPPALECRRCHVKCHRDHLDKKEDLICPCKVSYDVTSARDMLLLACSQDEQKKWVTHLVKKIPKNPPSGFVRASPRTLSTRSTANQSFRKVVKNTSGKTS

For the compound `O=C1Nc2ccccc2/C1=C/Nc1ccc2[nH]c(=O)[nH]c2c1`, the inhibition (as a rule, the relative decrease from the control value, in per cent) was determined as 14% in [1]; 5.54% in [2]; 11.7% in [3]; 1.49% in assay [4]; 6.34% in [5]; 3.41% in [6]. In addition, the inhibition in assay [7] is 13.8%; in assay [8], 2.23%; in assay [9], 8.47%; in [10], 0.24%.

As for `COc1cccc(-n2nc(C)c3c(N/N=C(\C)c4ccncc4)ncnc32)c1`, the inhibition in assay [1] is -1.17%; in assay [2] it was -0.64%; in assay [3], 0.59%; in assay [4], 0.03%; in assay [5] it was 0.55%; in assay [6], 0.35%. The inhibition was -0.19% in assay [7], -0.2% in assay [8], -1.17% in [9] and -1.53% in assay [10].

For `COc1cccc(-n2ncc3c(N/N=C/c4ccc(C)cc4)ncnc32)c1`, the inhibition in assay [1] was 8.29%; in [2], 5.18%; in assay [3], 9.61%; in assay [4], 3.66%; in assay [5], 7.27%; in assay [6], 3.43%. Moreover, the inhibition in assay [7] stood at 5.99%; in assay [8], 2.31%; in assay [9], 4.53%; in assay [10], 3.27%.

In the case of `CCOc1nccc2c1nc(-c1nonc1N)n2CC`, the inhibition was 1.39% in assay [1]; 3.3% in [2]; 2.21% in assay [3]; 4.09% in assay [4]; 5.91% in [5]; 8.5% in assay [6]. For the same compound, the inhibition in assay [7] is 43.1%; in assay [8], 3.1%; in [9], 2.76%; in assay [10], 2.91%.

`Oc1cccc(-c2nc(-c3ccccc3)[nH]c2-c2ccncc2)c1`: the inhibition in [1] is 7.13%; in [2], 2.71%; in [3], 4.25%; in assay [4], 2.56%; in assay [5] it was 5.69%; in assay [6], 1.58%. Also, the inhibition in assay [7] was 6.36%; in [8] it was 2.36%; in assay [9], 2.93%; in assay [10] it was 0.52%.

As to `CN(C)CCCn1c(-c2nonc2N)nc2cnccc21`, the inhibition in [1] was found to be 5.95%; in assay [2], 4.93%; in assay [3], 7.35%; in assay [4], 3.68%; in assay [5] it was 4.99%; in assay [6], 2.51%. Moreover, the inhibition in [7] came to 5.66%; in [8], 1.48%; in assay [9], 3.97%; in assay [10] it was 5.96%.

`NS(=O)(=O)c1ccc(-c2cc3ccncc3cc2OCc2ccccc2)cc1`: the inhibition in [1] came to 4.54%; in [2], 2.31%; in assay [3], 2.51%; in assay [4], 0.96%; in assay [5] it was 4.78%; in [6] it was 1.8%. Also, the inhibition in assay [7] was determined as 3.35%; in assay [8] it was 0.85%; in [9], 1.52%; in [10] it was 0.19%.

As to `FC(F)(F)c1ccc(-c2nn3ncccc3c2-c2ccnc(Nc3ccc4c(c3)OCCO4)n2)cc1`, the inhibition was 3.07% in [1]; -0.32% in assay [2]; -0.07% in [3]; 3.5% in assay [4]; 5.3% in assay [5]; 3.41% in assay [6]. The inhibition worked out at 4.83% in assay [7], 5.94% in [8], 8.53% in assay [9] and 1.44% in assay [10].
